These results are taken from PubChem BioAssay.

Molecules are shown by their SMILES. Calls of active or inactive are those of the source.

Test [1] deals with PRMT1 (protein arginine N-methyltransferase 1). The test can be described thus: PRMT1 binders on small-molecule microarrays, primary screen, biochemical, small-molecule microarray, 635 nm fluorescence (AID 1088).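 Further: binding of Prmt1 protein to compounds spotted on small-molecule microarray slides.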 The note with it: small-molecule microarray binding, higher = more signal.
Test [2] in a line: yeast growth modulation, basal conditions, primary screen, YJM789 clinical isolate, OD600, 24 h (AID 1089).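 Further: growth of clinical yeast isolate S. cerevisiae YJM 789 seeded 1000 cells per well; test concentration not given here.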 The conditions noted are these: S. cerevisiae YJM789 growth, higher = more signal, called active from +8 up or from −8 down.
Test [3] can be described thus: fission yeast growth modulation, primary screen, strain 972, OD600, 24 h, no modulator (AID 1090).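 Further: basal condition with compound alone and no growth modifier present; test concentration not given here.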 The conditions noted are these: S. pombe 972 growth, higher = more signal, called active from +8 up or from −8 down.
Test [4] in a line: S. cerevisiae growth modulation with rapamycin, primary screen, strain BY4716, OD600, 96 h (AID 1091). Further: test concentration not given here. The conditions noted are these: higher = more signal, called active from +8 up or from −8 down.
Test [5] concerns the target Torsin-1A-interacting protein 2 (Homo sapiens) (UniProt Q8NFQ8). The test can be described thus: LULL1 binders on small-molecule microarray, primary screen, cell lysate, human LULL1 lysate, 635/667 nm fluorescence (AID 1092).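 Further: probe is lysate of COS7 cells overexpressing human LULL1; score merges per-feature 667 nm fluorescence with signal-to-noise.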 The conditions noted are these: hLULL1 lysate binding, 635 nm fluorescence, higher = more signal.
Test [6] is described as follows: E. coli growth modulation, two-sided OD650, primary screen, E. coli filamentation project, strain DRC41, 24 h (AID 1093).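 Further: MC1000 strain lacking acrAB efflux and sulA so SOS filamentation is blocked; test concentration not given here.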 The note with it: OD650, 24 h, higher = more signal, called active from +8 up or from −8 down.
A short description of test [7]: small-molecule microarray binders of probe aLefty2, primary screen, biochemical, biotinylated probe, 635/667 nm fluorescence (AID 1094).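 Further: score merges spot fluorescence near 667 nm with spot signal-to-noise ratio.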 The note with it: higher = more signal.
Test [8] concerns Noggin (protein binding on small-molecule microarray). The test can be described thus: Noggin binders on small-molecule microarray, primary screen, biochemical, 635/667 nm fluorescence (AID 1095).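 Further: score merges 667 nm feature fluorescence with signal to noise over triplicate slides.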 The conditions noted are these: 635 nm fluorescence, higher = more signal.
Test [9] deals with Neurogenic locus notch homolog protein 3 (Homo sapiens) (UniProt Q9UM47). Briefly: NOTCH3 binders on small-molecule microarray, primary screen, biochemical, 635/667 nm fluorescence (AID 1096). The note with it: NOTCH3 binding, 635 nm fluorescence, higher = more signal.
Neurogenic locus notch homolog protein 3 (Homo sapiens), sequence (Q9UM47 whole entry, looked up): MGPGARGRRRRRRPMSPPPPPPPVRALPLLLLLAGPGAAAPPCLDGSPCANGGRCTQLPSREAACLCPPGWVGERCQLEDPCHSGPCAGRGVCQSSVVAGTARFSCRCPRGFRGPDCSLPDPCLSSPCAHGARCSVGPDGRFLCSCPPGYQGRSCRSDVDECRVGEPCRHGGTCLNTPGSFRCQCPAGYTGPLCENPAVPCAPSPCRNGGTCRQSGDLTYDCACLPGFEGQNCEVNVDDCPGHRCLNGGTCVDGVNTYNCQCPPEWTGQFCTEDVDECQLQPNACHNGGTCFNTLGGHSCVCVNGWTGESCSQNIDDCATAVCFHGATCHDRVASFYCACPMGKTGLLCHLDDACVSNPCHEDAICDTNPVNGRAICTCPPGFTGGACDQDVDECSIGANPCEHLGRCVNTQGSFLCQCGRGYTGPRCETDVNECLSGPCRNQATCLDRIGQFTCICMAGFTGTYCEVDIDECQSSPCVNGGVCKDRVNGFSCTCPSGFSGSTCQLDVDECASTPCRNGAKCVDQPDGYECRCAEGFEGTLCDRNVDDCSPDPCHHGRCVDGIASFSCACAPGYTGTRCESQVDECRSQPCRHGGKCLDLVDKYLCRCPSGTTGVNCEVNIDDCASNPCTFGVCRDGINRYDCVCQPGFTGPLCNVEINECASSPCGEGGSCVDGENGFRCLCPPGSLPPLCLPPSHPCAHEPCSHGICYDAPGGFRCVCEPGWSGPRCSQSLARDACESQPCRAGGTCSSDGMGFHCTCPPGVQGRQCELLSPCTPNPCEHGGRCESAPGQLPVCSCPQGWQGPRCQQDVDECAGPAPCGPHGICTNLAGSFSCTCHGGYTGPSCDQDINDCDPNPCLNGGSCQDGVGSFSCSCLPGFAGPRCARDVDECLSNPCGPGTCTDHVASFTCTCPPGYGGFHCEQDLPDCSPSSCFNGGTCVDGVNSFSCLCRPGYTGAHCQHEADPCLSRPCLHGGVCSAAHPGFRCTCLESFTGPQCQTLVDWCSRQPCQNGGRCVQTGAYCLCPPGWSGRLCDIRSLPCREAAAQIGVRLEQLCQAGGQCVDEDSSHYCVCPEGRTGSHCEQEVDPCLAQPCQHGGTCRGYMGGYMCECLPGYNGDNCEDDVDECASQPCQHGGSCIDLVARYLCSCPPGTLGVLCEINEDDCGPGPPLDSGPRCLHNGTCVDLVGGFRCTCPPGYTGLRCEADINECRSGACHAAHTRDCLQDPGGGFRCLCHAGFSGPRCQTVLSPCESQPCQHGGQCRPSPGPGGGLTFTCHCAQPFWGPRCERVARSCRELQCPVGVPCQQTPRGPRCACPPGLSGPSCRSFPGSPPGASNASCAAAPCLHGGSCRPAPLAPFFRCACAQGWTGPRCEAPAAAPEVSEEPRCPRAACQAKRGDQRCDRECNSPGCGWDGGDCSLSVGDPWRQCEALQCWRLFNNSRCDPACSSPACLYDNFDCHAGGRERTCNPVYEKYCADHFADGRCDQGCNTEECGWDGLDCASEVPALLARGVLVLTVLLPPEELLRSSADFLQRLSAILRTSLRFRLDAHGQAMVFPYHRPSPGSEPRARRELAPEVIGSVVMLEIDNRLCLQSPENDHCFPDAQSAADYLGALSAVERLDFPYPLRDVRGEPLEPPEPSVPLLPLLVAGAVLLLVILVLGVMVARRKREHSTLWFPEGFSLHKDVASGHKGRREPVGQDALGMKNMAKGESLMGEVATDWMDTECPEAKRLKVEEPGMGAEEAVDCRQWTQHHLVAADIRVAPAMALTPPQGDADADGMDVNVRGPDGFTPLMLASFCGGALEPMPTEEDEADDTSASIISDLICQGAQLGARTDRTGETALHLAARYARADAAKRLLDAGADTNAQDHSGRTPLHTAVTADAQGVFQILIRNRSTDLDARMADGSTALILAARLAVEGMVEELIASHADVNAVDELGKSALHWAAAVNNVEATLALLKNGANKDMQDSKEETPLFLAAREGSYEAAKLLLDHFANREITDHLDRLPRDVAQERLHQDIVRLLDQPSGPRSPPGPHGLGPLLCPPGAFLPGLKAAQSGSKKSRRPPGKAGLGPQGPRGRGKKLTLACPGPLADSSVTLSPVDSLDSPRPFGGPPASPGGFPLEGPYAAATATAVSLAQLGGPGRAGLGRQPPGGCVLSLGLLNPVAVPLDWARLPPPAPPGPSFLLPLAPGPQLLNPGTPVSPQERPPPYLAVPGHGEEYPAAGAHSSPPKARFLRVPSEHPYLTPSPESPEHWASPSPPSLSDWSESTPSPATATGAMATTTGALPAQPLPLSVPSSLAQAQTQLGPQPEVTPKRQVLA
The nature of test [10]: small-molecule microarray binders of probe aEGFR, primary screen, biochemical, biotinylated probe, 635/667 nm fluorescence (AID 1097).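 Further: probe is a biotinylated anti-EGFR antibody binding compounds printed on slides; score combines fluorescence near 667 nm and signal to noise of each spot.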 The note with it: higher = more signal.

Torsin-1A-interacting protein 2 (Homo sapiens), sequence (Q8NFQ8 whole entry, looked up): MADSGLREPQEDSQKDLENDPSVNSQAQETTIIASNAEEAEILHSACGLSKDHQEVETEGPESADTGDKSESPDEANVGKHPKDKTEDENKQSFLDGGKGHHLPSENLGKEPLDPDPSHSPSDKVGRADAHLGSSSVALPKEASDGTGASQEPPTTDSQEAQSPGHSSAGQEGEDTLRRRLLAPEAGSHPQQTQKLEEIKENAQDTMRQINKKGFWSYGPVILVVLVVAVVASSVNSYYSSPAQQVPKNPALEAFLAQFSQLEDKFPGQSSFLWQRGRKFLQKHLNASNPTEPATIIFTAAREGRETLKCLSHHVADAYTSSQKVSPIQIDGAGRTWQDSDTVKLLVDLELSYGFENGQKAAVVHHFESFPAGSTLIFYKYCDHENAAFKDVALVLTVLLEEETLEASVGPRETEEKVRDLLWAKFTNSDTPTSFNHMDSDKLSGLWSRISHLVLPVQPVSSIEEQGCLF

On to `CN(C)CCCC[C@@H]1NC(=O)[C@H]2C[C@@H](C(=O)NCCCCCN)[C@@H](c3cccc(OCCO)c3)N2C1=O`, for which the composite z-score in test [1] was found to be 1.54; in test [5], 2.26; in [7], 0.801; in [8], 1.38; in test [9], 0.339; in test [10] it was 0.374. Moreover, the z-score in test [2] is -0.717 (inactive); in test [3], -5.79 (inactive); in test [4], -0.503 (inactive); in test [6] it was 1.04 (inactive).
In the case of `O=C1NC(=O)C2C1C=CC(C(O)c1ccc(I)cc1)N2Nc1ccccn1` (stereo not given), the composite z-score in test [1] is 0.321; in test [5], 2.56; in [7] it was -0.0328; in [8], 0.143; in test [9], 0.15; in [10] it was -0.0947. In addition, the z-score is -0.353 (inactive) in test [2], 0.426 (inactive) in test [3], 0.17 (inactive) in test [4] and -0.956 (inactive) in test [6].
With `O=C1O[C@H](c2ccccc2)[C@H](c2ccccc2)N2[C@H]1[C@@H](C(=O)NC[C@H](O)c1ccccc1)[C@]1(C(=O)Nc3ccccc31)[C@H]2c1ccc(O)cc1`, the composite z-score in test [1] is 1.39; in test [5] it was 2.56; in test [7], -0.134; in test [8] it was 0.798; in [9] it was 0.608; in test [10], -0.108. Also, the z-score in test [2] was 0.754 (inactive); in [3], 0.817 (inactive); in [4] it was 1.7 (inactive); in [6] it was -0.408 (inactive).
For `C=CC[C@]12N=C(c3ccc(OCCCO)cc3)O[C@H]1c1ccccc1N(CCS(=O)(=O)c1ccccc1)C2=O`, the composite z-score in [1] is 1.49; in [5], 2.14; in test [7], 0.0561; in test [8], 0.698; in test [9] it was 1.07; in test [10], -0.0828. Besides, the z-score in test [2] is -1.07 (inactive); in [3] it was -1.51 (inactive); in [4], 0.811 (inactive); in test [6], 1.02 (inactive).
For `CN1C(=O)C2C=CC(C(O)c3ccc(F)cc3)N(N(c3ccccc3)c3ccccc3)C2C1=O` (stereo not given), the composite z-score in [1] was 0.672; in test [5], 1.86; in test [7], 0.0606; in test [8], 0.3; in test [9], 0.121; in [10] it was -0.0234. The z-score in test [2] is 0.0729 (inactive); in test [3], 0.91 (inactive); in test [4] it was 0.0933 (inactive); in test [6], -1.2 (inactive).
As for `CN1C(=O)C2C=CC(C(O)c3c(F)cccc3Cl)N(NC(=O)OC(C)(C)C)C2C1=O` (stereo not given), the composite z-score in test [1] is 1.3; in test [5] it was 3.45; in [7], 0.18; in test [8], -0.388; in test [9], 0.686; in test [10], 0.0675. Moreover, the z-score in [2] was -0.143 (inactive); in test [3] it was 0.415 (inactive); in test [4], 0.635 (inactive); in test [6] it was -0.597 (inactive).
As to `COc1ccc(NN2C(C(O)c3ccc(N(C)C)cc3)C=CC3C(=O)N(C4CCCCC4)C(=O)C32)cc1` (stereo not given), the composite z-score in test [1] is 1.51; in test [5] it was 2.91; in test [7], 0.329; in test [8] it was 0.134; in test [9] it was 1.09; in test [10], 0.174. Moreover, the z-score in [2] was -0.229 (inactive); in [3], 0.594 (inactive); in [4], 0.687 (inactive); in test [6], -0.386 (inactive).
As for `O=C1C2C=CC(C(O)COCc3ccccc3)N(Nc3ccc([N+](=O)[O-])cc3)C2C(=O)N1c1ccccc1` (stereo not given), the composite z-score in test [1] is 1.46; in test [5], 2.83; in test [7] it was 0.168; in [8] it was 0.661; in [9], 1.09; in test [10], -0.0072. In addition, the z-score was -0.464 (inactive) in [2], 1.12 (inactive) in test [3], 2.16 (inactive) in test [4] and 0.547 (inactive) in test [6].
For the compound `Cc1ccc(/C=C/C=O)cc1`, the composite z-score in test [1] is -0.379; in test [5], -0.1; in [7] it was -0.123; in test [8], -0.244; in test [9], -0.998; in test [10] it was -0.135. Also, the z-score in [2] is 0.427 (inactive); in test [3], -4.06 (inactive); in [4] it was -0.141 (inactive); in test [6], 0.492 (inactive).
For the compound `C#CCOc1ccc(C[C@@H](C(=O)OC)N(CC#C)[C@@H](/C=C/C2CC2)[C@H](O)Cc2ccccc2)cc1`, the composite z-score in test [1] was -0.828; in [5], -0.361; in [7] it was -0.0561; in test [8], -0.446; in test [9], -0.384; in test [10], -0.312. The z-score in test [2] was 0.591 (inactive); in test [3], 0.027 (inactive); in test [4], 1.29 (inactive); in [6] it was -0.914 (inactive).
For the compound `O=C(O)[C@@]1(CCS(=O)(=O)c2ccccc2)N=C(c2ccc(OCCCO)cc2)O[C@H]1c1ccccc1`, the composite z-score in test [1] is 1.07; in test [5], 3.46; in [7], 0.16; in [8], -0.0519; in test [9], -0.0296; in [10], -0.144. For the same compound, the z-score in test [2] is -0.326 (inactive); in test [3], -5.25 (inactive); in [4], -0.934 (inactive); in test [6] it was 0.712 (inactive).
Turning to `C=CC[C@@]1(C(=O)N2CCCCC2)N=C(c2ccc(OCCCO)cc2)O[C@@H]1c1ccccc1N=[N+]=[N-]`, the composite z-score in test [1] worked out at 1.54; in test [5] it was 3.23; in test [7], 0.286; in test [8], 0.564; in test [9], 1.13; in test [10], 0.14. Moreover, the z-score in test [2] is -0.989 (inactive); in test [3], -0.577 (inactive); in [4], 1.13 (inactive); in [6] it was 1.07 (inactive).
As to `CCOC(=O)C[C@H]1[C@H](OC(=O)c2cc3ccccc3oc2=O)[C@@H](NC(=O)CC(C)C)c2cc(OCCCO)ccc2N1C(=O)c1ccccc1`, the composite z-score is 0.983 in test [1]; 1.52 in [5]; -0.0661 in test [7]; 0.805 in test [8]; 0.606 in [9]; -0.0828 in test [10]. Further, the z-score in test [2] was -0.789 (inactive); in [3], -0.769 (inactive); in [4], -0.193 (inactive); in test [6] it was 2.64 (inactive).
For the compound `COc1ccccc1CN1C(=O)c2ccccc2[C@@]2(Cc3ccccc3N(CCCN(C)C)C2=O)[C@@H]1c1ccc(CO)cc1`, the composite z-score in test [1] was 0.557; in test [5], 0.425; in [7], -0.247; in test [8], 0.395; in [9], 0.0593; in test [10], -0.0612. For the same compound, the z-score was 0.431 (inactive) in test [2], -1.23 (inactive) in [3], -1.35 (inactive) in test [4] and 0.276 (inactive) in test [6].
For `CC#CC(=O)Oc1ccc(Br)cc1C=CC(=O)OCC`, the composite z-score in test [1] is 0.162; in [5] it was 1.18; in [7], 0.188; in test [8] it was -0.157; in test [9] it was 0.0254; in test [10] it was -0.0765. For the same compound, the z-score is -23.6 (active) in [2], -16 (active) in [3], -2.38 (inactive) in test [4] and -0.0056 (inactive) in test [6].
